Experimental findings from the supplement of paper PMC6555819 are described below.

In the first assay the test system is PXR homodimer (NR concentration 270 nM). In words: PBM binding z-score (relative to random genomic background probes); higher = stronger binding; sequences stand for … in GC…GCGATTGACAGCGTAGAATGAAGG
The method, boiled down: (§1)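 Binding z-scores take random background probes as their reference. They come from custom Agilent 4×180K protein-binding microarrays incubated 1 h with ligand-free nuclear receptor dimers, with antibodies against each partner (one per run) detecting binding. Scanned fluorescence was regression-normalized.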
On to ACTATTAGTTGAGAAGAGGGCAACCGATAGGTTG, for which the PBM binding z-score turned out to be 0.445.

As to CGAACTAGGTCTGAACAGGACAGTGAAGGATGAT, the PBM binding z-score is -0.469.

As to CCGAGTAGGTTATGGGGCATTCCGGCAACGGTGA, the PBM binding z-score is -0.17.

On to GCTCGGATGACAAGGTCAGAGCTTTGTCCGTAGA, for which the PBM binding z-score was -0.626.

With CGAACTAGGTCAAAGGTCAAAGTCGAGCCAACCA, the PBM binding z-score worked out at 2.03.

For GCGACTGGTGCATCAGCAGGTTACCATAACTTAA, the PBM binding z-score is -0.653.

In turn, TCTAGTTGGTCACGGAGGTCACACACGACGGGTA came in with a PBM binding z-score of 1.8.

Turning to GTTGCTAGGTCAGGTTGGTCAGCTAACGGGTACG, the PBM binding z-score is 0.178.

With TCGTGTAGATCAGCAGGTTAAGAAAGCTGGCCAA, the PBM binding z-score is -0.356.

Turning to GCTGGCAGGCCATTTGGGTCACTCAATGACGGGC, the PBM binding z-score was 0.117.

For TGAATCAGGTTATAAGATCAGGGAACGTTGCAAA, the PBM binding z-score is -0.197.

For AGCATGAGGTTATACGTAGATCAGGGAAGAAAGT, the PBM binding z-score turned out to be 0.948.

For the sequence CCTAGCAGGCCAATTTGGGTCACTCAAGGCTTGA, the PBM binding z-score was -0.236.

In turn, GATACAGGGTCAAGACCAGAGTACGCGTATTGAT displayed a PBM binding z-score of 0.195.

Turning to TCTCGGAGGACACGAAGGACAGAGCTTTCCAGAG, the PBM binding z-score was -0.367.

With CCGACTGGGCCACGAAAGGTCATTGATTCAGTGA, the PBM binding z-score was found to be 0.941.

The sequence ATCGAAAGGTCGAAGGTTAGTATACCCACCCGAA gave a PBM binding z-score of 0.404.

Consider TGAATGACGTTATAAGATCAGGGAACGTTGCAAA, for which the PBM binding z-score was -0.13.

For AGAATGAGGCTACCAAAGATCAGGGAAACGCTTG, the PBM binding z-score was -0.439.

Sequence CAAACTAGGTCAAGGTCATAGTCGGTTTGTGCCA returned a PBM binding z-score of 2.73.

On to TCACGGAGGACACGAAAGGTCAGAGCTCGACATC, for which the PBM binding z-score came to 0.408.

As for ACTAGCAGGCCAGGTTTGGGTCACTCAAACAAAG, the PBM binding z-score was -0.166.

For TAGCCTAGGTCATGGGCCAGTAGACCACGCGAAC, the PBM binding z-score is -0.436.

On to CCCTACGGGTCACTGACAGGTTATAGCATTTGGA, for which the PBM binding z-score came to 0.381.

GATACAGGGTCAACGCCAGAGTACGCGTATTGAT registered a PBM binding z-score of 0.215.

As for ACAGACAGGTGACGAAGGTAACTCAGGCTATCAT, the PBM binding z-score was -0.237.

In turn, TCAGACAGGTGGAGGTAACTCAGGTACGCAGTCG yielded a PBM binding z-score of 0.154.

TCTATTAGTTGATTAGGGCAGCCGAAACAGCGGA had a PBM binding z-score of 0.226.

For the sequence GCTAGCAGGCCATTTGGGACACTCAATGACGGGC, the PBM binding z-score is -0.736.

In the case of TAGCCTAGGTCATGCAGGCCAGTATAGTGTCGGC, the PBM binding z-score was -0.409.

On to TCTTGTAGATCAAGCAGGTTAATAAAGCCTGAGT, for which the PBM binding z-score stood at 0.326.

In the case of CTCCAAAGGTCGTGCTCAGGTGAGTATACCAAAC, the PBM binding z-score is 0.561.

On to GCTGCTAGGTCCACTGATGGTCAGCTAAAGCTCG, for which the PBM binding z-score was -1.03.

The sequence ATATGTAGCTTATCGGGTCATTCAGTTTGCGCAT came in with a PBM binding z-score of 8.3.

Take CCTCGGAGGACAGTAGGTCAGAGCTGTCCGCTTT: the PBM binding z-score is -0.598.

AGAATGAGGTTATAAAGATCAGGGAATTGCGGTC registered a PBM binding z-score of 0.572.

GCTTGTAGATTAAGGTTAAGAAAGACTAAGCTAA: the PBM binding z-score was -0.332.

As for CGTCAAAGTTCAATGTAACGTAACAGAAAGCAGC, the PBM binding z-score came to 4.

Turning to TCTATTAGTTGATAAGGGCAACCGAAACAGCGGA, the PBM binding z-score worked out at 0.649.

Regarding GCTAGTTGGTCAGTAAAAGGTCACAGACCGGTCG, the PBM binding z-score was found to be 1.24.

Another assay deals with RARa:RXR (NR concentration 270 nM, RXRa partner concentration 90 nM). The description is as above. The method, boiled down: as §1
For the sequence ACTATTAGTTGAGAAGAGGGCAACCGATAGGTTG, the PBM binding z-score amounted to 0.623.

For the sequence CGAACTAGGTCTGAACAGGACAGTGAAGGATGAT, the PBM binding z-score was -0.635.

Sequence CCGAGTAGGTTATGGGGCATTCCGGCAACGGTGA showed a PBM binding z-score of 0.0767.

Sequence GCTCGGATGACAAGGTCAGAGCTTTGTCCGTAGA gave a PBM binding z-score of 2.09.

CGAACTAGGTCAAAGGTCAAAGTCGAGCCAACCA: the PBM binding z-score was 8.93.

Consider GCGACTGGTGCATCAGCAGGTTACCATAACTTAA, for which the PBM binding z-score is -0.046.

Sequence TCTAGTTGGTCACGGAGGTCACACACGACGGGTA displayed a PBM binding z-score of 4.53.

GTTGCTAGGTCAGGTTGGTCAGCTAACGGGTACG returned a PBM binding z-score of 0.933.

The sequence TCGTGTAGATCAGCAGGTTAAGAAAGCTGGCCAA showed a PBM binding z-score of 0.167.

With GCTGGCAGGCCATTTGGGTCACTCAATGACGGGC, the PBM binding z-score is 0.679.

On to TGAATCAGGTTATAAGATCAGGGAACGTTGCAAA, for which the PBM binding z-score is -0.101.

Regarding AGCATGAGGTTATACGTAGATCAGGGAAGAAAGT, the PBM binding z-score is 1.38.

Regarding CCTAGCAGGCCAATTTGGGTCACTCAAGGCTTGA, the PBM binding z-score stood at 1.52.

GATACAGGGTCAAGACCAGAGTACGCGTATTGAT returned a PBM binding z-score of 3.93.

TCTCGGAGGACACGAAGGACAGAGCTTTCCAGAG showed a PBM binding z-score of 0.0176.

The sequence CCGACTGGGCCACGAAAGGTCATTGATTCAGTGA showed a PBM binding z-score of 4.89.

ATCGAAAGGTCGAAGGTTAGTATACCCACCCGAA: the PBM binding z-score came out at 4.69.

Sequence TGAATGACGTTATAAGATCAGGGAACGTTGCAAA had a PBM binding z-score of 0.166.

In the case of AGAATGAGGCTACCAAAGATCAGGGAAACGCTTG, the PBM binding z-score is -0.0885.

CAAACTAGGTCAAGGTCATAGTCGGTTTGTGCCA had a PBM binding z-score of 5.56.

For TCACGGAGGACACGAAAGGTCAGAGCTCGACATC, the PBM binding z-score came out at 4.8.

ACTAGCAGGCCAGGTTTGGGTCACTCAAACAAAG gave a PBM binding z-score of 1.17.

The sequence TAGCCTAGGTCATGGGCCAGTAGACCACGCGAAC returned a PBM binding z-score of 2.64.

With CCCTACGGGTCACTGACAGGTTATAGCATTTGGA, the PBM binding z-score was found to be 4.28.

Sequence GATACAGGGTCAACGCCAGAGTACGCGTATTGAT registered a PBM binding z-score of 5.05.

Regarding ACAGACAGGTGACGAAGGTAACTCAGGCTATCAT, the PBM binding z-score was determined as 0.144.

TCAGACAGGTGGAGGTAACTCAGGTACGCAGTCG registered a PBM binding z-score of 0.233.

TCTATTAGTTGATTAGGGCAGCCGAAACAGCGGA returned a PBM binding z-score of 0.394.

For the sequence GCTAGCAGGCCATTTGGGACACTCAATGACGGGC, the PBM binding z-score was -0.559.

As for TAGCCTAGGTCATGCAGGCCAGTATAGTGTCGGC, the PBM binding z-score turned out to be 2.37.

For the sequence TCTTGTAGATCAAGCAGGTTAATAAAGCCTGAGT, the PBM binding z-score amounted to 0.406.

As to CTCCAAAGGTCGTGCTCAGGTGAGTATACCAAAC, the PBM binding z-score is 4.78.

In the case of GCTGCTAGGTCCACTGATGGTCAGCTAAAGCTCG, the PBM binding z-score was -0.598.

As to ATATGTAGCTTATCGGGTCATTCAGTTTGCGCAT, the PBM binding z-score amounted to 2.8.

In turn, CCTCGGAGGACAGTAGGTCAGAGCTGTCCGCTTT returned a PBM binding z-score of 0.582.

Take AGAATGAGGTTATAAAGATCAGGGAATTGCGGTC: the PBM binding z-score was determined as 1.58.

Consider GCTTGTAGATTAAGGTTAAGAAAGACTAAGCTAA, for which the PBM binding z-score amounted to 1.01.

On to CGTCAAAGTTCAATGTAACGTAACAGAAAGCAGC, for which the PBM binding z-score was 3.03.

For the sequence TCTATTAGTTGATAAGGGCAACCGAAACAGCGGA, the PBM binding z-score is 0.881.

In turn, GCTAGTTGGTCAGTAAAAGGTCACAGACCGGTCG gave a PBM binding z-score of 6.32.
